HT1080-NT tox = kills 2HG-producing HT-1080-NT fibrosarcoma cells | HT-1080-NT fibrosarcoma viability, CellTiter-Glo ATP luminescence, 48 h | Potency, µM (titrated, usually from 46.1 µM), for the others: at the highest dose activity, negative = less viability, most hits filed as cytotoxic | 1.6% of 360,000 active;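 further: NT is the 2HG producing partner of a matched IDH1 knockdown line; potency means the concentration at half of the fitted maximal effect; 0% = DMSO-treated cells and -100% = media-only wells without cells; nearly all actives have a fitted effect of over 55% in size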
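Read-out is CellTiter-Glo luminescence after 10 minutes at room temperature, following 48 hours' compound treatment of HT-1080-NT cells (750 cells/well, RPMI, 5% FBS, 37 degrees C).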
DT40 TDP1 CPT = growth inhibition of DT40 Tdp1-/-;hTDP1 cells with camptothecin (screen for TDP1 inhibitors); chicken DT40 Tdp1-/-;hTDP1 cells + 20 nM CPT, ATP luminescence, 48 h; Potency, µM (highest dose often 46.2 µM), without a hit: top-dose activity change, negative = growth inhibition, most hits filed as inhibitors; 12% of 420,000 active; AID 686979; further: potency means the concentration at half of the fitted maximal effect; nearly all actives have a fitted effect of over 55% in size
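Cell growth measured by CellTiter-Glo luminescence after a minimum 48 h, 37 C compound exposure with 20 nM CPT in Tdp1-knockout DT40 cells stably expressing hTDP1, seeded 400/well; qHTS titration format.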
TDP1 cell noCPT = qHTS for Inhibitors of human tyrosyl-DNA phosphodiesterase 1 (TDP1): qHTS in cells in absence of CPT | DT40 Tdp1-/- hTDP1 cells, no CPT, ATP luminescence, 48 h | Potency, µM (doses to about 46.2 µM), for the others: at the highest dose activity change, negative = growth inhibition, actives largely listed as inhibitors | 15% of 420,000 active | AID 686978, 2013; further: potency means the concentration at half of the fitted maximal effect; nearly all actives have a fitted effect of over 55% in size
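Readout: luminescence from CellTiter-Glo after 30 min in the dark at RT. Cells: DT40 Tdp1-/- with stable hTDP1, 400/well. Exposure: compounds alone, ≥48 hr, 37 °C.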
12-LOX inh = ALOX12 (human) lipoxygenase inhibition; AID 1671190; P18054; purified 12hLO, xylenol orange hydroperoxide absorbance; Potency, µM (doses to about 108 µM), inactives show top-dose activity change, negative = inhibition, most hits filed as inhibitors; 1.1% of 580,000 active; further: potency means the concentration at half of the fitted maximal effect
Target sequence (P18054 whole entry, looked up): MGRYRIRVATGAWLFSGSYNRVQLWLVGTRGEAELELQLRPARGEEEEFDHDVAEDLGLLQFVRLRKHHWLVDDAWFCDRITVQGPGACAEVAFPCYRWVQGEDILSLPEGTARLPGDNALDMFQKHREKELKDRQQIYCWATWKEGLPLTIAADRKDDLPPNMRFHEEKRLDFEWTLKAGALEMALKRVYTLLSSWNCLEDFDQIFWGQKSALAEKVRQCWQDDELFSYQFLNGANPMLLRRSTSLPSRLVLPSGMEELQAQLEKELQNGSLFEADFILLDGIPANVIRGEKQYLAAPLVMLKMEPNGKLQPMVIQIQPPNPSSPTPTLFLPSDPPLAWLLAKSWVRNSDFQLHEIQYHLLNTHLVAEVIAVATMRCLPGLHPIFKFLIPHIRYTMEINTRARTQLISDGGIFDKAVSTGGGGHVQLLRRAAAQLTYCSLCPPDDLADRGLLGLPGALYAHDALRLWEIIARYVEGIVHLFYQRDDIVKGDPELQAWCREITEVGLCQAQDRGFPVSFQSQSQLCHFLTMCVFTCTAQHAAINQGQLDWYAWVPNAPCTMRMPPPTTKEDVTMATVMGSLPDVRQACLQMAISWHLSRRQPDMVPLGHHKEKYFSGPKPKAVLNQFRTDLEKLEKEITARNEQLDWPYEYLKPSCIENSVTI
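Hydroperoxide product was detected by ferrous iron/xylenol orange as the 573 to 405 nm absorbance ratio. Arachidonic acid at 40 uM (final) was turned over for 30 min at room temperature by 150 nM human 12hLO, pH 7.0 Hepes buffer, after 15 min compound preincubation.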
HT1080 IDH1KD tx = kills HT-1080 cells with IDH1 knockdown. HT-1080 IDH1 knockdown viability, ATP luminescence, 48 h. Potency, µM (top dose mostly 46.1 µM), for inactives: at the top dose activity, negative = toxicity, most hits filed as cytotoxic. 2% of 360,000 active. AID 686971;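 further: potency means the concentration at half of the fitted maximal effect; 0% = DMSO wells and -100% = cell-free medium wells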
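CellTiter-Glo luminescence after 48 h compound exposure at 37 degrees C of IDH1-knockdown HT-1080 cells in 5% FBS RPMI. %Activity scaled between DMSO wells and cell-free media wells, with curves fitted and assigned curve classes.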
IL-1B inflam inh = blocks inflammasome-driven IL-1 beta release. AID 743279. 4.7% of 360,000 active. activity change, % at 57.5 µM. THP-1 LPS/ATP IL-1B secretion, AlphaLISA, 16 h; hits give low values; in the data active means activity change below about -50%; inconclusive means mostly about -30% to -49%
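THP-1 cells pretreated 1 hr with compounds (up to 57.5 uM final), then stimulated with LPS (250 ng/mL final) plus ATP (1.25 mM final); secreted IL-1B measured by AlphaLISA after 16 hr, decreased signal indicating inhibition.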
Numbers without * were called inactive; ? = inconclusive; . = not tested or not shown; [ ] = dose if it differs, or a comment. This excerpt belongs to a sample that is enriched for hits. Unless noted, the call rests on the fitted dose curve; in most records, active means well fitted curve in the direction sought with a large enough effect; inconclusive means small, poorly fitted or top-dose-only effect, or another doubt; inactive means no such curve, though single readings can be large; an effect the other way counts as inactive or inconclusive. Unless noted, on the % scale 0 is the no-effect control and ±100 the full control effect.

SMILES	HT1080-NT tox	DT40 TDP1 CPT	TDP1 cell noCPT	12-LOX inh	HT1080 IDH1KD tx	IL-1B inflam inh
COc1cc(C(=O)Sc2ccc(Cl)cc2)cc(OC)c1OC	?	13µM*	12µM*	0%	?	?
O=C(NNC(=S)NC(=O)c1cccnc1)c1ccccc1	-3%	?	23µM*	?	-29%	42
Cc1ccc(-n2nc(C)c(C(=O)NCCCN3CCN(c4ccccc4F)CC3)c2-n2cccc2)cc1	.	3.3µM*	3.7µM*	-24%	.	.
Cc1cccc(OCCCN2C(=O)C(=O)c3cc(C)ccc32)c1	-20%	1.6µM*	0.92µM*	-26%	-1%	4
COc1ccc(CC(=O)N2Cc3[nH]cnc3C[C@H]2c2nc(-c3ccc4ccccc4c3)no2)cc1	.	.	.	13%	.	.
COc1ccc(Nc2ccnc(Nc3ccc(OC)cc3)n2)cc1	23µM*	2.6µM*	2.6µM*	3%	21µM*	-99*
COc1ccc(CNC(=O)c2ccc(Cn3nc(C)cc3C)o2)cc1	11%	-21%	11%	2%	4%	-25
Cn1c(Oc2ccccc2NCc2cc(Br)ccc2O)cc(=O)n(C)c1=O	?	18µM*	23µM*	4%	?	9
O=C(Nc1ccccc1F)c1ccc(Cn2nc(N3CCN(c4ccccc4)CC3)ccc2=O)o1	.	23µM*	15µM*	45µM*	.	.
COc1ccccc1-c1cnc(C(O)c2cc(Cl)cc(Cl)c2)[nH]1 (stereo unspecified)	2%	21µM*	?	-6%	?	-5
CCS(=O)(=O)Nc1cc(-c2cn3ccc(C)cc3n2)ccc1C	.	?	21µM*	-7%	.	.
COc1ccc(CCNC(=O)CN2C(=O)COc3ccc(S(=O)(=O)N4CCCCCC4)cc32)cc1OC	.	.	.	-6%	.	.
CCc1ccc(S(=O)(=O)Nc2cc(-c3cn4ccccc4n3)ccc2C)cc1	.	?	?	-27%	.	.
Cc1ccc(S(=O)(=O)N(CCc2ccccc2)CC(=O)Nc2ccccc2C)cc1	.	.	.	-2%	.	.
N#Cc1ccc(COC(=O)c2ccc(N3CCOCC3)nc2)cc1	.	.	.	1%	.	.
COC(=O)[C@]12CCCCC=C1N(Cc1cccc3ccccc13)C(=O)[C@H](CC(=O)N1CCC(c3ccccc3)CC1)C2	-3%	?	15µM*	0%	-10%	-26
C/C(=C\c1ccc2c(c1)OCO2)C(=O)c1c(C)cc(C)[nH]c1=O	0%	-21%	?	-4%	-6%	-23
COc1ccccc1-c1onc(C)c1C(=O)NCc1ccccc1Cl	.	.	.	16%	.	.
O=C(c1ccccc1)c1ccc(C(=O)N2CCN(c3ccc(O)cc3)CC2)cc1	4%	-27%	-30%	?	4%	-5
O=C(NC1CCCC1)C1CCCN(C2CCN(Cc3ccncc3)CC2)C1 (stereo unspecified)	.	.	.	11%	.	.
COc1ccc(OC)c(Nc2nc3ccccc3nc2NS(=O)(=O)c2ccc(F)cc2)c1	.	.	.	-4%	.	.
CCOC(=O)/C=c1\s/c(=C\c2ccc3cc(OC)ccc3c2)c(=O)n1CC(=O)NCc1ccc2c(c1)OCO2	12%	6.5µM*	9.2µM*	-3%	9%	7
COc1ccc(N2Cc3c(NCCOc4ccccc4)ncnc3N(C)CC2=O)cc1	.	.	.	2%	.	.
COc1ccc(CN2CC(Oc3ccc4c(c3)OCO4)C2)cc1	.	.	.	6%[6.33 µM]	.	.
Cc1ccc(NC(=O)C2CCCN(C(=O)c3ccc(Cl)cc3)C2)cc1S(=O)(=O)N1CCOCC1 (stereo unspecified)	-9%	21µM*	16µM*	-3%	-2%	-19
SMILES	HT1080-NT tox	DT40 TDP1 CPT	TDP1 cell noCPT	12-LOX inh	HT1080 IDH1KD tx	IL-1B inflam inh
CC1=CC(C)C2COC(c3ccc[n+](C)c3)C1C2C (stereo unspecified)	4%	8.2µM*	8.2µM*	?	-13%	0
Cc1ccc(NC(=O)CSc2nc3nc(C)c(Cc4ccccc4)c(C)n3n2)cc1	.	?	?	0%	.	.
COc1ccccc1CC(=O)NC(C)C1CC2CCC1C2 (stereo unspecified)	.	.	.	-31%	.	.
Cc1c(C(=O)NCCc2cccnc2)cnn1-c1nccc(-c2ccccc2F)n1	.	?	?	-1%	.	.
Cc1ccc(C)c(Oc2ccc(CNC(=O)c3nccnc3N)cn2)c1	.	.	.	-2%	.	.
CCSC(=S)c1c(C)[nH]n(-c2ccccc2)c1=O	?	15µM*	13µM*	-22%	?	-22
CCc1cc(C(=O)N2CCC3(CC2)CC(c2ccccc2)C(=O)N3)cs1 (stereo unspecified)	.	.	.	1%	.	.
Cc1cn2nc(C(=O)N3CCC(NC(=O)c4cccc(F)c4)CC3)cc2c(=O)[nH]1	.	.	.	20%	.	.
COc1ccc(CCNc2nc(SCc3cccc(Cl)c3)nc3ccccc23)cc1OC	.	?	8.2µM*	0%	.	.
O=C(Nc1ccc(OC(F)F)cc1)c1ncc(Cl)c(Cl)c1Cl	-4%	18%	0%	13%	14%	-158*
O=C(Nc1ccc2c(c1)OCCO2)C(c1ccccc1F)n1c(=O)c(-c2ccco2)nc2ccccc21 (stereo unspecified)	-3%	8.2µM*	?	?	-5%	-14
CCOc1ccc(-c2nc(CSCC(=O)NCC(OC)OC)c(C)o2)cc1	.	.	.	3%	.	.
Clc1cccc(CNc2ccn3nc(-c4cccc(OCc5ccccc5)c4)cc3n2)c1	?	?	?	-4%	9.2µM*	-27
CCc1cc2c(NCC3CCCO3)nc(C)nc2s1 (stereo unspecified)	-14%	13µM*	?	?	-1%	4
COCCSc1ccccc1C(=O)Nc1cc(C)on1	2%	-19%	-7%	?	19%	30
Cc1ccc(NCc2cccn2-c2nnc(N3CCC(C(=O)NC(C)C)CC3)s2)cc1	.	?	?	-19%	.	.
COc1ccc(N2CCN(S(=O)(=O)c3ccc(OC)c(C(=O)N4CCOCC4)c3)CC2)cc1	9%	-9%	-13%	?	13%	3

Assay outcomes as filed in PubChem.
